Assay results from PMC11006913.

Columns and labels:
Assay in all cases: PBM; 200 nM protein, PBS
Conditions in all cases: dsDNA, one strand shown
HESX1 [1] = target: HESX1 (Homo sapiens, UniProt Q9UBX0 95-180, R165K)
SHOX [2] = target: SHOX (Homo sapiens, UniProt O15266 103-189)
ALX4 = ALX4 (Homo sapiens, UniProt Q9H161 200-286, Q225E)
HESX1 [3] = target: HESX1 (Homo sapiens, UniProt Q9UBX0 95-180)
MSX2 = MSX2 (Homo sapiens, UniProt P35548 130-214, R199I)
ALX1 [4] = target: ALX1 (Homo sapiens, UniProt Q15699 118-204, L144V)
ALX3 [5] = target: ALX3 (Homo sapiens, UniProt O95076 139-225, N203Q)
SHOX [6] = target: SHOX (Homo sapiens, UniProt O15266 103-189, R173C)
ALX1 [7] = target: ALX1 (Homo sapiens, UniProt Q15699 118-204, L144R)
ALX3 [8] = target: ALX3 (Homo sapiens, UniProt O95076 139-225)
PROP1 [9] = target: PROP1 (Homo sapiens, UniProt O75360 56-141)
HESX1 [10] = target: HESX1 (Homo sapiens, UniProt Q9UBX0 95-180, R109Q)
PROP1 [11] = target: PROP1 (Homo sapiens, UniProt O75360 56-141, R99H)
ALX3 [12] = target: ALX3 (Homo sapiens, UniProt O95076 139-225, L168Q)
HESX1 [13] = target: HESX1 (Homo sapiens, UniProt Q9UBX0 95-180, P111T)
ALX3 [14] = target: ALX3 (Homo sapiens, UniProt O95076 139-225, L168V)
PROP1 [15] = target: PROP1 (Homo sapiens, UniProt O75360 56-141, F88S)
HESX1 [16] = target: HESX1 (Homo sapiens, UniProt Q9UBX0 95-180, F115L)
ALX1 [17] = target: ALX1 (Homo sapiens, UniProt Q15699 118-204)
ALX3 [18] = target: ALX3 (Homo sapiens, UniProt O95076 139-225, N203S)
Chain of ALX3 (Homo sapiens, UniProt O95076 139-225, N203S) (O95076 139-225 N203S): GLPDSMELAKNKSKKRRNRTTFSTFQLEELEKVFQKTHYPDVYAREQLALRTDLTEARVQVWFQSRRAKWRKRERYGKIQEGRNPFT

Chain of SHOX (Homo sapiens, UniProt O15266 103-189) (O15266 103-189): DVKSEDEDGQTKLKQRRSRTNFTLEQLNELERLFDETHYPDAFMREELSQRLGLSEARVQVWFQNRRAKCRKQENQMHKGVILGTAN
Chain of ALX1 (Homo sapiens, UniProt Q15699 118-204, L144V) (Q15699 118-204 L144V): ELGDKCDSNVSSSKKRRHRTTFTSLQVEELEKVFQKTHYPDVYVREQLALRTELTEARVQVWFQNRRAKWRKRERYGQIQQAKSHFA
Chain of ALX3 (Homo sapiens, UniProt O95076 139-225, N203Q) (O95076 139-225 N203Q): as the sequence (O95076 139-225 N203S) above, with S65Q counted along it
Chain of PROP1 (Homo sapiens, UniProt O75360 56-141, F88S) (O75360 56-141 F88S): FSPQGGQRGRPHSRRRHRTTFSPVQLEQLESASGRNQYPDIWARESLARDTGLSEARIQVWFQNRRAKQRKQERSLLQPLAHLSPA
Chain of PROP1 (Homo sapiens, UniProt O75360 56-141, R99H) (O75360 56-141 R99H): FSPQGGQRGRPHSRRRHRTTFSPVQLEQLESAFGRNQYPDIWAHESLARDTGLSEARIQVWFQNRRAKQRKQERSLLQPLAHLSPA
Chain of ALX4 (Q9H161 200-286 Q225E): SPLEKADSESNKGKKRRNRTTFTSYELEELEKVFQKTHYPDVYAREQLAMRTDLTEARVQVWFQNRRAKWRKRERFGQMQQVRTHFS
Chain of ALX3 (Homo sapiens, UniProt O95076 139-225, L168V) (O95076 139-225 L168V): as the sequence (O95076 139-225 N203S) above, with L30V, S65N counted along it
Chain of ALX1 (Homo sapiens, UniProt Q15699 118-204, L144R) (Q15699 118-204 L144R): as the sequence (Q15699 118-204 L144V) above, with V27R counted along it
Chain of ALX3 (Homo sapiens, UniProt O95076 139-225, L168Q) (O95076 139-225 L168Q): as the sequence (O95076 139-225 N203S) above, with L30Q, S65N counted along it
Chain of HESX1 (Homo sapiens, UniProt Q9UBX0 95-180, P111T) (Q9UBX0 95-180 P111T): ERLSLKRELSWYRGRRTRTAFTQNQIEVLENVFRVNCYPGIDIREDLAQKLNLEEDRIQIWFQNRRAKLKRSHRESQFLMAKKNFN
Chain of MSX2 (P35548 130-214 R199I): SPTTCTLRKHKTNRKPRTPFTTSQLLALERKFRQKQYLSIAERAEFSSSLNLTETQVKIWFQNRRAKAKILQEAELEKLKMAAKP
Chain of HESX1 (Homo sapiens, UniProt Q9UBX0 95-180, F115L) (Q9UBX0 95-180 F115L): as the sequence (Q9UBX0 95-180 P111T) above, with T17P, F21L counted along it
Chain of HESX1 (Homo sapiens, UniProt Q9UBX0 95-180, R109Q) (Q9UBX0 95-180 R109Q): as the sequence (Q9UBX0 95-180 P111T) above, with R15Q, T17P counted along it
Chain of ALX3 (Homo sapiens, UniProt O95076 139-225) (O95076 139-225): as the sequence (O95076 139-225 N203S) above, with S65N counted along it
Chain of SHOX (Homo sapiens, UniProt O15266 103-189, R173C) (O15266 103-189 R173C): as the sequence (O15266 103-189) above, with R71C counted along it
Chain of HESX1 (Homo sapiens, UniProt Q9UBX0 95-180) (Q9UBX0 95-180): as the sequence (Q9UBX0 95-180 P111T) above, with T17P counted along it
Chain of ALX1 (Homo sapiens, UniProt Q15699 118-204) (Q15699 118-204): as the sequence (Q15699 118-204 L144V) above, with V27L counted along it
Chain of PROP1 (Homo sapiens, UniProt O75360 56-141) (O75360 56-141): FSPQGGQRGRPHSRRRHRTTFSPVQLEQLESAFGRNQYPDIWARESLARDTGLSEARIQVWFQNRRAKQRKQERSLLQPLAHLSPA
Chain of HESX1 (Homo sapiens, UniProt Q9UBX0 95-180, R165K) (Q9UBX0 95-180 R165K): as the sequence (Q9UBX0 95-180 P111T) above, with T17P, R71K counted along it

| Sequence | binding signal (HESX1 [1]) | binding signal (SHOX [2]) | binding signal (ALX4) | binding signal (HESX1 [3]) | binding signal (MSX2) | binding signal (ALX1 [4]) | binding signal (ALX3 [5]) | binding signal (SHOX [6]) | binding signal (ALX1 [7]) | binding signal (ALX3 [8]) | binding signal (PROP1 [9]) | binding signal (HESX1 [10]) | binding signal (PROP1 [11]) | binding signal (ALX3 [12]) | binding signal (HESX1 [13]) | binding signal (ALX3 [14]) | binding signal (PROP1 [15]) | binding signal (HESX1 [16]) | binding signal (ALX1 [17]) | binding signal (ALX3 [18]) |
| --- | --- | --- | --- | --- | --- | --- | --- | --- | --- | --- | --- | --- | --- | --- | --- | --- | --- | --- | --- | --- |
| AGCAATTA | 12.6 upbm affinity estimate (log intensity, higher = more binding, comparable within an allelic series) | 11.9 upbm affinity estimate (log intensity, higher = more binding, comparable within an allelic series) | 13 upbm affinity estimate (log intensity, higher = more binding, comparable within an allelic series) | 12.7 upbm affinity estimate (log intensity, higher = more binding, comparable within an allelic series) | 13.2 upbm affinity estimate (log intensity, higher = more binding, comparable within an allelic series) | 11.6 upbm affinity estimate (log intensity, higher = more binding, comparable within an allelic series) | 8.32 upbm affinity estimate (log intensity, higher = more binding, comparable within an allelic series) | 9.41 upbm affinity estimate (log intensity, higher = more binding, comparable within an allelic series) | 11.3 upbm affinity estimate (log intensity, higher = more binding, comparable within an allelic series) | 12.4 upbm affinity estimate (log intensity, higher = more binding, comparable within an allelic series) | 11.4 upbm affinity estimate (log intensity, higher = more binding, comparable within an allelic series) | 9.19 upbm affinity estimate (log intensity, higher = more binding, comparable within an allelic series) | 11.4 upbm affinity estimate (log intensity, higher = more binding, comparable within an allelic series) | 10.5 upbm affinity estimate (log intensity, higher = more binding, comparable within an allelic series) | 11.1 upbm affinity estimate (log intensity, higher = more binding, comparable within an allelic series) | 9.97 upbm affinity estimate (log intensity, higher = more binding, comparable within an allelic series) | 7.59 upbm affinity estimate (log intensity, higher = more binding, comparable within an allelic series) | 7.88 upbm affinity estimate (log intensity, higher = more binding, comparable within an allelic series) | 12.2 upbm affinity estimate (log intensity, higher = more binding, comparable within an allelic series) | 8.41 upbm affinity estimate (log intensity, higher = more binding, comparable within an allelic series) |
| CAATTAAG | 13 upbm affinity estimate (log intensity, higher = more binding, comparable within an allelic series) | 12.3 upbm affinity estimate (log intensity, higher = more binding, comparable within an allelic series) | 13.4 upbm affinity estimate (log intensity, higher = more binding, comparable within an allelic series) | 12.9 upbm affinity estimate (log intensity, higher = more binding, comparable within an allelic series) | 12.8 upbm affinity estimate (log intensity, higher = more binding, comparable within an allelic series) | 11.7 upbm affinity estimate (log intensity, higher = more binding, comparable within an allelic series) | 8.48 upbm affinity estimate (log intensity, higher = more binding, comparable within an allelic series) | 10.1 upbm affinity estimate (log intensity, higher = more binding, comparable within an allelic series) | 11.4 upbm affinity estimate (log intensity, higher = more binding, comparable within an allelic series) | 12.5 upbm affinity estimate (log intensity, higher = more binding, comparable within an allelic series) | 11.6 upbm affinity estimate (log intensity, higher = more binding, comparable within an allelic series) | 9.81 upbm affinity estimate (log intensity, higher = more binding, comparable within an allelic series) | 11.8 upbm affinity estimate (log intensity, higher = more binding, comparable within an allelic series) | 10.7 upbm affinity estimate (log intensity, higher = more binding, comparable within an allelic series) | 11.7 upbm affinity estimate (log intensity, higher = more binding, comparable within an allelic series) | 10.2 upbm affinity estimate (log intensity, higher = more binding, comparable within an allelic series) | 7.75 upbm affinity estimate (log intensity, higher = more binding, comparable within an allelic series) | 7.88 upbm affinity estimate (log intensity, higher = more binding, comparable within an allelic series) | 12.3 upbm affinity estimate (log intensity, higher = more binding, comparable within an allelic series) | 8.56 upbm affinity estimate (log intensity, higher = more binding, comparable within an allelic series) |
| ATCAATTA | 13.5 upbm affinity estimate (log intensity, higher = more binding, comparable within an allelic series) | 12.6 upbm affinity estimate (log intensity, higher = more binding, comparable within an allelic series) | 13.7 upbm affinity estimate (log intensity, higher = more binding, comparable within an allelic series) | 13.4 upbm affinity estimate (log intensity, higher = more binding, comparable within an allelic series) | 13.1 upbm affinity estimate (log intensity, higher = more binding, comparable within an allelic series) | 12 upbm affinity estimate (log intensity, higher = more binding, comparable within an allelic series) | 8.5 upbm affinity estimate (log intensity, higher = more binding, comparable within an allelic series) | 10.1 upbm affinity estimate (log intensity, higher = more binding, comparable within an allelic series) | 11.8 upbm affinity estimate (log intensity, higher = more binding, comparable within an allelic series) | 12.7 upbm affinity estimate (log intensity, higher = more binding, comparable within an allelic series) | 11.8 upbm affinity estimate (log intensity, higher = more binding, comparable within an allelic series) | 10.2 upbm affinity estimate (log intensity, higher = more binding, comparable within an allelic series) | 12.2 upbm affinity estimate (log intensity, higher = more binding, comparable within an allelic series) | 10.9 upbm affinity estimate (log intensity, higher = more binding, comparable within an allelic series) | 12.1 upbm affinity estimate (log intensity, higher = more binding, comparable within an allelic series) | 10.4 upbm affinity estimate (log intensity, higher = more binding, comparable within an allelic series) | 7.84 upbm affinity estimate (log intensity, higher = more binding, comparable within an allelic series) | 8.22 upbm affinity estimate (log intensity, higher = more binding, comparable within an allelic series) | 12.8 upbm affinity estimate (log intensity, higher = more binding, comparable within an allelic series) | 8.66 upbm affinity estimate (log intensity, higher = more binding, comparable within an allelic series) |
| AATTAATC | 11.9 upbm affinity estimate (log intensity, higher = more binding, comparable within an allelic series) | 11.9 upbm affinity estimate (log intensity, higher = more binding, comparable within an allelic series) | 13.2 upbm affinity estimate (log intensity, higher = more binding, comparable within an allelic series) | 12 upbm affinity estimate (log intensity, higher = more binding, comparable within an allelic series) | 12.3 upbm affinity estimate (log intensity, higher = more binding, comparable within an allelic series) | 11.9 upbm affinity estimate (log intensity, higher = more binding, comparable within an allelic series) | 8.39 upbm affinity estimate (log intensity, higher = more binding, comparable within an allelic series) | 9.4 upbm affinity estimate (log intensity, higher = more binding, comparable within an allelic series) | 11.6 upbm affinity estimate (log intensity, higher = more binding, comparable within an allelic series) | 12.5 upbm affinity estimate (log intensity, higher = more binding, comparable within an allelic series) | 11.2 upbm affinity estimate (log intensity, higher = more binding, comparable within an allelic series) | 9.36 upbm affinity estimate (log intensity, higher = more binding, comparable within an allelic series) | 11.1 upbm affinity estimate (log intensity, higher = more binding, comparable within an allelic series) | 10.6 upbm affinity estimate (log intensity, higher = more binding, comparable within an allelic series) | 10.7 upbm affinity estimate (log intensity, higher = more binding, comparable within an allelic series) | 10.2 upbm affinity estimate (log intensity, higher = more binding, comparable within an allelic series) | 7.81 upbm affinity estimate (log intensity, higher = more binding, comparable within an allelic series) | 7.79 upbm affinity estimate (log intensity, higher = more binding, comparable within an allelic series) | 12.3 upbm affinity estimate (log intensity, higher = more binding, comparable within an allelic series) | 8.52 upbm affinity estimate (log intensity, higher = more binding, comparable within an allelic series) |
